Cycloheximide cs: Cycloheximide Counterscreen for Small Molecule Inhibitors of Shiga Toxin. AID 2314, 2010. max response, %. cell reporter, cycloheximide protein synthesis inhibition counterscreen. 300,000 compounds, 12% hits; in the data active = max response mostly above about 13%, no sharp cut-off; inactive = mostly below about 14%; also: read at 38.3 µM for the half of the compounds with a filed dose; 0% is about no effect
LmPK inh: qHTS Assay for Inhibitors of Leishmania Mexicana Pyruvate Kinase (LmPK); Q27686; purified LmPK, Kinase-Glo ATP luminescence, 1 h; Potency, µM (series often up to 57.5 µM), for inactives: at the top dose activity change, negative = inhibition, hits mostly inhibitors; 290,000 compounds, 0.37% hits; AID 1721, 2009; also: potency is read from the fitted curve at half-maximal effect; % is scaled to controls: 0 for no effect and ±100 for the full control effect
Target sequence (Q27686 whole entry, looked up): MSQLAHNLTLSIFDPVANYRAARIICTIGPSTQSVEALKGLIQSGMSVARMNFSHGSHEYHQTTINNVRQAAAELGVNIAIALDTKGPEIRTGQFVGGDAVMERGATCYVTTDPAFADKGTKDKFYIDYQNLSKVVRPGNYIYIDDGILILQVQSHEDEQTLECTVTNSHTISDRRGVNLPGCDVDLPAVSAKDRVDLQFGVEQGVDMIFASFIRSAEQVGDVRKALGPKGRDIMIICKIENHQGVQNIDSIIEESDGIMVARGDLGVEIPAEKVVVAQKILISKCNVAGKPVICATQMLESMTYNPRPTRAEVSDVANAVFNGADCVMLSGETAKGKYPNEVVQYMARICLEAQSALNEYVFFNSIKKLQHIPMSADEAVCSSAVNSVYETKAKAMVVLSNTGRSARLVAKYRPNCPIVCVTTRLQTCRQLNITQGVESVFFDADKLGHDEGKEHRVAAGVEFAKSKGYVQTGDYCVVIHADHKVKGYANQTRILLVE
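qHTS format; LmPK 0.1 nM; substrates PEP 0.5 mM and ADP 0.1 mM. One-hour room-temperature incubation, then coupled luciferase luminescence; 0.5 nM enzyme wells mark activation.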
Shiga inhibitor: A qHTS for Small Molecule Inhibitors of Shiga Toxin; Vero cells, Shiga toxin protein synthesis inhibition reporter; inhibition, % at 38.7 µM; 290,000 compounds, 9.2% hits; AID 2315, 2010; in the data active = inhibition mostly above about 28%, no sharp cut-off; inactive = mostly below about 43%; also: 0% is about no effect
Pf growth 48h: Primary qHTS for delayed death inhibitors of the malarial parasite plastid, 48 hour incubation | Potency, µM (titrated, usually from 28.7 µM), for inactives: at the top dose activity change, negative = inhibition, most hits filed as inhibitors | P. falciparum luciferase growth in erythrocytes, 48 h | 310,000 compounds, 5.9% hits; also: potency is read from the fitted curve at half-maximal effect; % is scaled to controls: 0 for no effect and ±100 for the full control effect
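Compounds are pin-transferred into medium, infected erythrocytes (2% hematocrit, 0.1% parasitemia final) are added, and plates sit one parasite generation at 37 C in 5% CO2. Detection reagent is then added and luminescence measured.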
Pf growth 96h: Primary qHTS for delayed death inhibitors of the malarial parasite plastid, 96 hour incubation; P. falciparum luciferase reporter growth, 96 h; Potency, µM (highest dose often 28.7 µM), without a hit: at the highest dose activity change, negative = inhibition, usual class: inhibitors; 320,000 compounds, 6.9% hits; also: potency is read from the fitted curve at half-maximal effect; % is scaled to controls: 0 for no effect and ±100 for the full control effect
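P. falciparum expressing integrated firefly luciferase grown in erythrocytes (2% hematocrit, 0.05% parasitemia final) with compounds for 96 hours at 37 C, 5% CO2. Growth inhibition read as loss of luminescence after adding luciferase detection reagent.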
Active calls of the source: *; ? = inconclusive; nt = no result shown; [ ] = another dose, or the depositor's remark. A selection: hits, their analogues and other compounds. The true share with any hit is near 22%. Unless noted, calls follow the shape of the dose curve; as a rule, active = well fitted inhibition curve with a large enough effect; inconclusive = small, poorly fitted or top-dose-only effect, or another doubt; inactive = no such curve, though single readings can be large or run the other way.

SMILES | Cycloheximide cs | LmPK inh | Shiga inhibitor | Pf growth 48h | Pf growth 96h
N#Cc1ccc(C(=O)OCC(=O)N2CCCC2)cc1 | 4.0 | 3.0% | 3.0 | 5.9% | 13.5%
Cc1ccccc1C(=O)Nc1cc(S(=O)(=O)N2CCCCC2)ccc1N1CCN(C)CC1 | 1.3 | 2.9% | -8.5 | ? | 9.28µM*
CS(=O)(=O)N1CCN(c2ccc(NC(=O)c3cc4ccccc4o3)cc2)CC1 | 18.8* | 4.0% | 21.2 | 64.0% | 88.5%
O=C(COC(=O)c1ccc(OC(F)F)cc1)NCCC1=CCCCC1 | nt | nt | nt | -11.6% | 17.0%
N#CN1CCC(NS(=O)(=O)c2ccc(C(F)(F)F)cc2)C1 (stereo not drawn) | nt | nt | nt | ? | 42.4%
N#Cc1ccc(CC(C(=O)O)N2Cc3ccccc3C2=O)cc1 (stereo not drawn) | -1.3 | 2.7% | 21.4 | nt | -10.9%
COc1cccc(N2CCN(C(=O)c3cc4c(s3)CCCCC4)CC2)c1 | nt | nt | nt | 47.8% | 62.4%
CSc1ncc(Cl)c(C(=O)Nc2ccc(S(=O)(=O)Nc3nccc(C)n3)cc2)n1 | 30.9* | -5.3% | 69.8* | 178.3% | 37.5%
COc1ccc(CCNC(=O)CN2C(=O)C(=O)N(C3CCCC3)C2=O)cc1OC | nt | nt | nt | 3.3% | 1.1%
CCN(CC)c1nc2c(c(=O)[nH]c(=O)n2C)n1CCCc1ccccc1 | -4.3 | -1.8% | -13.4 | -20.0% | 28.4%
CCOC(=O)c1c(NC(=O)COC(=O)/C=C/c2ccccc2)sc(C(=O)NC)c1C | nt | nt | nt | 3.1% | -13.0%
Cn1c(CNc2ccc(O)cc2)nc2ccccc21 | 19.4* | -20.1% | 75.3* | 11.6%[0.00184 µM] | -20.5%
O=c1oc2c(CN3CCOCC3)c(O)ccc2c2c1CCCC2 | -1.5 | 0.7% | 1.6 | ? | -0.8%[5.75 µM]
O=C(c1n[nH]c2ccccc12)N1CCOCC1 | -2.8 | 0.3% | -6.0 | 8.9% | 14.7µM*
Fc1ccccc1CSc1ccc(-c2ccco2)nn1 | 49.7* | 0.2% | 119.6* | 248.5% | 180.3%
COc1ccc(Cl)cc1NC(=O)C(C)OC(=O)C1=NNC(=O)CC1 (stereo not drawn) | nt | nt | nt | 22.0% | -12.7%
CC[C@@]12C(=O)N(c3ccc(OC)cc3)C(=O)N1[C@H](c1cccc(C)c1)[C@@H]1C(=O)N(Cc3ccccc3)C(=O)[C@@H]12 | -2.1 | -0.3% | -1.6 | ? | 13.1µM*
O=C(c1nn2c(C(F)(F)F)cc(-c3ccccc3)nc2c1Cl)N1CCN2CCCC2C1 (stereo not drawn) | -1.0 | 3.9% | -15.6 | ? | ?
O=C(CSc1ccc([N+](=O)[O-])cc1)NNC(=O)c1ccccc1F | 0.8 | 0.5% | 18.8 | 0.0% | 11.1%
C#CCOCCOCCOCCNc1nc(N2CCN(C(=O)[C@H](CCC(=O)O)n3cc(C(N)CC(C)C)nn3)CC2)nc(N2CCN(C(=O)[C@H](Cc3ccc(O)cc3)n3cc(C(N)[C@H](C)CC)nn3)CC2)n1 (stereo partly drawn) | -1.5 | 0.2% | -12.8 | 36.4% | 40.1%
COCCCNC(=O)Cn1cc(/C=C(\C#N)C(=O)NC2CC2)c2ccccc21 | 0.6 | -4.2% | -6.6 | 3.4% | ?
Cc1cc2oc(=O)cc(Cn3nnc(-c4ccc(Cl)cc4)n3)c2cc1C(C)C | -4.9 | -2.2% | -8.7 | 11.7µM* | ?
CCNC(=O)CCCOc1ccc(Cl)cc1Cl | 28.8* | -0.7% | 53.9* | 55.8% | ?
COc1ccc(N2CCN(C(=O)c3ccccc3N(C)S(=O)(=O)c3ccc(C)cc3)CC2)cc1 | 0.3 | -2.7% | -9.3 | ? | 10.4µM*
COC(=O)[C@H](Cc1ccccc1)NC(=O)c1cc(COc2c(F)cccc2F)on1 | 51.8* | -1.3% | 67.2* | 40.6% | 11.7µM*
Cc1nc2oc3c(NCC4CCCO4)ncnc3c2c2c1COC(C)(C)C2 (stereo not drawn) | 0.2 | -2.7% | -8.0 | ? | -14.2%
COc1ccccc1Nc1c2ccccc2nc2ccccc12 | -1.8 | -5.1% | -2.9 | 7.38µM* | 2.33µM*
Oc1cc2ccccc2nc1-c1ccccc1Cl | -0.9 | 2.0% | 11.1 | 7.38µM* | ?
Cn1nnc2cc(C(=O)N3CCC(c4ccccc4)C3)ccc21 (stereo not drawn) | 10.1* | 1.7% | 27.3* | 19.3% | -5.5%
CCOC(=O)CNC(=O)COc1ccc(Cl)cc1Br | -2.9 | 0.1% | -9.3 | 5.1% | 10.4µM*

Assay outcomes: PubChem BioAssay, National Center for Advancing Translational Sciences (NCATS)
